# Data as given in PubChem BioAssay (Tox21).
# Values joined by “and” are separate entries in the source; they are usually repeats but may differ in a detail not shown here. Identical values can stand only once. Inconclusive results are not listed. A structure can be active in one record and inactive in another. Active and inactive are the calls of the source. Unless noted, calls come from the whole dose curve; as a rule, active = well fitted curve in the direction sought with a large enough effect in the repeat runs; inconclusive = weak or mixed curves; inactive = no such curve, though single readings can be large; an effect the other way counts as inactive or inconclusive.
# What was measured:
# [1] = qHTS assay to identify small molecule antagonists of the estrogen related receptor (ERR) signaling pathway from Tox21 library - cell viability counter screen (AID 1224834); note: nearly all actives have a fitted effect of over 30% in size; note: potency is the fitted concentration of half-maximal effect
# In short: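 Viability readout (CellTiter-Fluor fluorescence, 30 min at 37 C) multiplexed with the ERR assay; cells treated 17.5 h at 37 C with compounds delivered in DMSO.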
# [2] = biological target: Luciferin 4-monooxygenase (Photinus pyralis) (UniProt P08659); test: qHTS assay to identify small molecule inhibitors of firefly luciferase (AID 1224835); note: nearly all actives have a fitted effect of over 25% in size
# In short: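 Inhibition of purified Photinus luciferase is measured by luminescence. Substrate levels (D-luciferin, ATP) sit at their KM values. Each compound is tested in a concentration series.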
# [3] = biological target: Nuclear receptor subfamily 1 group I member 3 (Homo sapiens) (UniProt Q14994); test: qHTS assay to identify small molecule agonists of the constitutive androstane receptor (CAR) signaling pathway (AID 1224839);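 note: HepG2 cells stably carrying human CAR and a CYP2B6 luciferase reporter; nearly all actives have a fitted effect of over 15% in size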
# In short: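 Stable hCAR/CYP2B6-2.2kb HepG2 line in DMEM with 10% FBS; compounds (15 concentrations) and 0.75 uM PK11195 final, 24 h at 37 C/5% CO2, then ONE-Glo luminescence after 30 min.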
# [4] = qHTS assay to identify small molecule agonists of the estrogen related receptor signaling pathway with the pleiotropic PPARgamma coactivator (PGC) from Tox21 10K library (AID 1224842); note: nearly all actives have a fitted effect of over 15% in size; note: potency is the fitted concentration of half-maximal effect
# In short: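 Luminescence from One-Glo (30 min, room temperature) measured after PGC/ERR cells had 18 h at 37 C with pinned compound (23 nL in DMSO). Cells had been seeded at 2,000 per well and pre-incubated 6 h.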
# [5] = biological target: Thyrotropin receptor (Homo sapiens) (UniProt P16473); test: qHTS assay to identify small molecule agonists of the thyroid stimulating hormone receptor (TSHR) signaling pathway (AID 1224843; calls by dose curve; note: nearly all actives have a fitted effect of over 45% in size; note: potency is the fitted concentration of half-maximal effect)
# In short: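 Screening of the Tox21 10K collection used HEK293 cells engineered with TSHR at 800 cells per well. After a 30-min room-temperature compound exposure, HTRF cAMP reagents were added and fluorescence recorded 1 h later.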
# [6] = qHTS assay to identify small molecule agonists of the hypoxia (HIF-1) signaling pathway - cell viability counter screen (AID 1224844; calls by dose curve; note: nearly all actives have a fitted effect of over 50% in size; note: potency is the fitted concentration of half-maximal effect)
# In short: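 Luminescent ATP content (CellTiter-Glo, 30 min, room temperature) served as the viability measure in HRE-bla ME-180 cells exposed to compounds for 17 hrs in low-serum medium (0.5% dialyzed FBS).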
# [7] = qHTS assay to identify small molecule antagonists of the estrogen related receptor (ERR) signaling pathway from Tox21 library (AID 1224848); note: nearly all actives have a fitted effect of over 50% in size; note: potency is the fitted concentration of half-maximal effect
# In short: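 Antagonist-mode screen of the Tox21 10K library in an NTP-provided ERR reporter cell line; 18 h compound exposure at 37 C, luminescence measured with ONE-Glo.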
# [8] = qHTS assay to identify small molecule agonists of the estrogen related receptor (ERR) signaling pathway from Tox21 library (AID 1224849; calls by dose curve; note: nearly all actives have a fitted effect of over 15% in size); details: ERR reporter cell line, ONE-Glo luciferase, 18 h
# In short: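 We plated ERR reporter cells, waited 6 h, added compounds in DMSO by pin tool and incubated them 18 h at 37 C. ONE-Glo was then added and luminescence read after 30 min.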
# [9] = qHTS RealTime-Glo MT Cell Viability Assay in HEK293 cells - 32 hour (AID 1224868); note: nearly all actives have a fitted effect of over 50% in size; note: potency is the fitted concentration of half-maximal effect
# In short: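 Assay medium contained NanoLuc luciferase plus cell-permeant prosubstrate, added with HEK293 cells at 600 cells/well. After 5 h at 37 C/5% CO2 compounds were added; plates stayed at 37 C for 40 h with serial luminescence reads.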
# [10] = A CellTox Green Cytotoxicity Assay to monitor cytotoxicity in HEK293 cells - 0 hour (AID 1224869); note: nearly all actives have a fitted effect of over 50% in size
# In short: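 Each value comes from one timepoint of a single continuous run in which HEK293 cells with CellTox Green were exposed to compound for up to 40 h at 37 C, dye fluorescence rising with cell death.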
# [11] = qHTS RealTime-Glo MT Cell Viability Assay in HepG2 cells - 40 hour (AID 1224870); note: nearly all actives have a fitted effect of over 50% in size; note: potency is the fitted concentration of half-maximal effect
# In short: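 Real-time viability: cells seeded at 600 per well together with NanoLuc and cell-permeant prosubstrate, compounds added after 5 h incubation. Luminescence tracked at 0, 8, 16, 24, 32 and 40 h of exposure.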
# [12] = qHTS assay to identify small molecule antagonists of the estrogen related receptor signaling pathway with the pleiotropic PPARgamma coactivator (PGC) from Tox21 10K library (AID 1224841; call rule not given here; note: potency is the fitted concentration of half-maximal effect)
# In short: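 Compound exposure ran 18 hours at 37 C in PGC/ERR cells (2,000/well) that had first rested 6 hours in a 37 C/5% CO2 incubator. Luciferase activity was then detected with One-Glo after a 30-minute room-temperature step.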
# [13] = qHTS assay to identify small molecule agonists of H2AX - cell viability counter screen (AID 1224847; calls by dose curve; note: nearly all actives have a fitted effect of over 30% in size; note: potency is the fitted concentration of half-maximal effect)
# In short: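 Viability of CHO-K1 (wild type) cells after 3 hr compound exposure was measured by CellTiter-Glo luminescence.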
# [14] = qHTS assay to identify small molecule agonists of the constitutive androstane receptor (CAR) signaling pathway - cell viability counter screen (AID 1224836); note: nearly all actives have a fitted effect of over 45% in size; note: potency is the fitted concentration of half-maximal effect
# In short: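 Fluorescence from CellTiter-Fluor indicates live cells after 23 h exposure. The human hepatoma line expresses hCAR and a CYP2B6-2.2kb reporter. Incubation medium contains 0.75 uM PK11195 (final).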
# [15] = qHTS assay to identify small molecule antagonists of the constitutive androstane receptor (CAR) signaling pathway - cell viability counter screen (AID 1224837); note: nearly all actives have a fitted effect of over 45% in size; note: potency is the fitted concentration of half-maximal effect
# In short: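 Fluorescence from CellTiter-Fluor served as the viability signal. Human hepatoma HepG2 cells stably bearing hCAR and CYP2B6-2.2kb received compound plus CITCO (50 nM final) for 23 hr.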
# [16] = biological target: Nuclear receptor subfamily 1 group I member 3 (Homo sapiens) (UniProt Q14994); test: qHTS assay to identify small molecule antagonists of the constitutive androstane receptor (CAR) signaling pathway (AID 1224838);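 note: HepG2 cells stably expressing hCAR with CYP2B6 luciferase reporter stimulated by CITCO; nearly all actives have a fitted effect of over 40% in size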; note: potency is the fitted concentration of half-maximal effect
# In short: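 Quantitative HTS in double-stable HepG2-CYP2B6-hCAR cells. After 4 h plating, cells get compound (15 concentrations) and CITCO at 50 nM final, incubate 24 h at 37 C, then ONE-Glo luminescence is read.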
# [17] = qHTS assay to identify small molecule antagonists of the estrogen related receptor signaling pathway with the pleiotropic PPARgamma coactivator (PGC) from Tox21 10K library - cell viability counter screen (AID 1224840; active = well fitted cell-killing curve with a large enough effect in the repeat runs, not every such curve was filed as active; note: nearly all actives have a fitted effect of over 40% in size; note: potency is the fitted concentration of half-maximal effect)
# In short: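 Compounds in DMSO, alongside positive and negative controls, were pinned onto PGC/ERR cells (2,000 per well). Exposure lasted 17.5 hours at 37 C, followed by a 30-minute CellTiter-Fluor incubation and fluorescence reading.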
# [18] = qHTS assay to identify small molecule agonists of H2AX (AID 1224845; active = well fitted activation curve with a large enough effect in the signal ratio in the repeat runs, not every such curve was filed as active; the % refers to the signal ratio; note: potency is the fitted concentration of half-maximal effect)
# In short: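 Phospho-H2AX Ser139 measured by HTRF (ex 320 nm; em 665 and 620 nm) after 24 hr antibody incubation. Compounds, 15 concentrations, 0.76% DMSO, were applied to CHO-K1 cells for 3hr at 37C before lysis.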
# [19] = qHTS assay to identify small molecule agonists of the hypoxia (HIF-1) signaling pathway (AID 1224846; active = well fitted activation curve with a large enough effect in the signal ratio in the repeat runs, not every such curve was filed as active; the % refers to the signal ratio)
# In short: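 Measured by blue/green FRET after loading CCF4-AM: beta-lactamase expressed from a hypoxia response element in ME-180 cells. Test agents were delivered in DMSO and left 17 hrs; cells had been plated 5 hrs earlier in low-serum (0.5% dialyzed FBS) medium.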
# [20] = qHTS RealTime-Glo MT Cell Viability Assay in HepG2 cells - 24 hour (AID 1224867); note: nearly all actives have a fitted effect of over 50% in size; note: potency is the fitted concentration of half-maximal effect
# In short: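 qHTS, HepG2, 600 cells/well, RealTime-Glo (NanoLuc + prosubstrate) added with cells; 5 h preincubation; DMSO compound addition; 37 C; luminescence at 0/8/16/24/32/40 h.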
# [21] = at 92.4 µM (top of the series) unless noted
# % is set by controls: 0 for no effect and ±100 for the full control effect.
# Chain of Thyrotropin receptor (Homo sapiens) (P16473 whole entry, looked up): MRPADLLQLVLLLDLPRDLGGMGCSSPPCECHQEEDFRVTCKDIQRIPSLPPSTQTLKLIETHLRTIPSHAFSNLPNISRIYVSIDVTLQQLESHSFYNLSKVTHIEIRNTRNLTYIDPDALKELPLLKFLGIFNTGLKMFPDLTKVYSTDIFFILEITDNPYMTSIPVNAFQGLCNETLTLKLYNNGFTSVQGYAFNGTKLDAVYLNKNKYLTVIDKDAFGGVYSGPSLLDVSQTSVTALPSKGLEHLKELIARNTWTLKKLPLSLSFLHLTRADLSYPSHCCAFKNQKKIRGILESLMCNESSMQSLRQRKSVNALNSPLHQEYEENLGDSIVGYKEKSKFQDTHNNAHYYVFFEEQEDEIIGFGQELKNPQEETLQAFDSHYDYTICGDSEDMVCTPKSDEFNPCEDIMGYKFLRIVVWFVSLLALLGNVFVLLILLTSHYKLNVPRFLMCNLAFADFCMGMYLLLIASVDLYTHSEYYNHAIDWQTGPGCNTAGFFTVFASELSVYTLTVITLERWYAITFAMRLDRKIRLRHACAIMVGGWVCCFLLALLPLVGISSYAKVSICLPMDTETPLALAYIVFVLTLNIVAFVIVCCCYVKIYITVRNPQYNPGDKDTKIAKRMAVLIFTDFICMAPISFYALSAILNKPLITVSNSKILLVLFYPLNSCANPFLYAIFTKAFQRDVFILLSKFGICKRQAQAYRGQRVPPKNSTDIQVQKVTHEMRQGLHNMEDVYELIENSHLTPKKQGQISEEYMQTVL
# Chain of Nuclear receptor subfamily 1 group I member 3 (Homo sapiens) (Q14994 whole entry, looked up): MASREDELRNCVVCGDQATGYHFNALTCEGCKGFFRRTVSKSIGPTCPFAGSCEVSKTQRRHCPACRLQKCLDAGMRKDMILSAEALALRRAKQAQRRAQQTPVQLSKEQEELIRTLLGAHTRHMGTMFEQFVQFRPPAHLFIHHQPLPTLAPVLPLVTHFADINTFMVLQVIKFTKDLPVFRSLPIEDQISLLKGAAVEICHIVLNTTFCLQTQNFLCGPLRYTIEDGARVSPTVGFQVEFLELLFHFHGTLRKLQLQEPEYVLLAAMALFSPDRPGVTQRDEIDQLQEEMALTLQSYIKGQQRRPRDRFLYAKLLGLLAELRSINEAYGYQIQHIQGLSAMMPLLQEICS
# Chain of Luciferin 4-monooxygenase (Photinus pyralis) (P08659 whole entry, looked up): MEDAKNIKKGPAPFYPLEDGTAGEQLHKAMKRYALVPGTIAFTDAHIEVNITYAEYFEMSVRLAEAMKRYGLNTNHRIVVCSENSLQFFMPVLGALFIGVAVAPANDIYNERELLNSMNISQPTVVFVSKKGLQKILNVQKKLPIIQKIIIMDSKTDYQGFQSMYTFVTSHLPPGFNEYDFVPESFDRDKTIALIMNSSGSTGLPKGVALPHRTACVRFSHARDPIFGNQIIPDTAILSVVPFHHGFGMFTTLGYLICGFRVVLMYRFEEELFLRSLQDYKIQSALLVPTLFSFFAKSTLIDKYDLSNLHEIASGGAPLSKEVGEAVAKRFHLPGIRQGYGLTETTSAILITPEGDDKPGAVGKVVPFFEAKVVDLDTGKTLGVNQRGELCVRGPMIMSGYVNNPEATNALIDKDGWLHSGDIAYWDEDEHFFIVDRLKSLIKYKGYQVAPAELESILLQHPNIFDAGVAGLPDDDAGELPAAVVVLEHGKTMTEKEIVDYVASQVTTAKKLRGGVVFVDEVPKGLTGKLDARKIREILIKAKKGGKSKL
compound,measurement,setting,value
CCCCc1oc2ccc(NS(C)(=O)=O)cc2c1C(=O)c1ccc(OCCCN(CCCC)CCCC)cc1,Potency,[1],21.1 µM (active)
same,Potency,[2],inactive
same,Potency,[3],inactive
same,Potency,[4],inactive
same,Potency,[5],inactive
same,Potency,[6],15.1 µM (active)
same,Potency,[7],16.8 µM (active)
same,"activity change, positive = activation",[8]; [21],-64.5% [at 42.5 µM] (inactive)
same,Potency,[9],9.52 µM (active)
same,Potency,[10],inactive
same,Potency,[11],9.52 µM (active)
Clc1ccccc1C(c1ccccc1)(c1ccccc1)n1ccnc1,Potency,[1],27.3 µM (active) and 11.9 µM (active)
same,Potency,[2],inactive
same,Potency,[12],5.45 µM (active) and 9.44 µM (active)
same,Potency,[4],inactive
same,Potency,[5],inactive
same,Potency,[6],21.9 µM (active)
same,Potency,[13],40.1 µM (active) and inactive
same,Potency,[7],3.86 µM (active) and 11.9 µM (active)
same,"activity change, positive = activation",[8]; at 42.5 µM (top of the series),-60.3% (inactive)
same,"activity change, positive = activation",[8]; at 92.4 µM (top of the series),-72.6% (inactive)
same,Potency,[9],21.9 µM (active) and 6.74 µM (active)
same,Potency,[10],inactive
same,Potency,[11],24.5 µM (active) and inactive
N#CSc1ccc(N)c([N+](=O)[O-])c1,Potency,[1],54.8 µM (active)
same,Potency,[14],48.9 µM (active)
same,Potency,[15],43.5 µM (active)
same,Potency,[16],48.9 µM (active)
same,Potency,[3],inactive
same,Potency,[17],54.8 µM (active)
same,Potency,[12],30.8 µM (active)
same,Potency,[4],inactive
same,Potency,[18],inactive
same,Potency,[13],inactive
same,Potency,[7],43.5 µM (active)
same,"activity change, positive = activation",[8]; [21],-63.3% (inactive)
same,Potency,[9],49.3 µM (active)
same,Potency,[11],inactive
Nc1c(Cl)cc(Cl)cc1Cl,Potency,[1],inactive
same,Potency,[14],inactive
same,Potency,[15],inactive
same,Potency,[16],inactive
same,Potency,[3],inactive
same,Potency,[17],inactive
same,Potency,[5],inactive
same,Potency,[6],inactive
same,Potency,[18],inactive
same,Potency,[19],inactive
same,Potency,[20],inactive
same,Potency,[9],inactive
same,Potency,[11],inactive
Oc1cccc(-c2c3nc(c(-c4cccc(O)c4)c4ccc([nH]4)c(-c4cccc(O)c4)c4nc(c(-c5cccc(O)c5)c5ccc2[nH]5)CC4)C=C3)c1,Potency,[1],10.6 µM (active)
same,Potency,[14],5.96 µM (active)
same,Potency,[15],5.31 µM (active)
same,Potency,[16],inactive
same,Potency,[3],inactive
same,Potency,[17],10.6 µM (active)
same,Potency,[6],inactive
same,Potency,[11],inactive
COc1ccc(C(=O)/C(Br)=C\C(=O)O)cc1,Potency,[1],54.5 µM (active)
same,Potency,[15],inactive
same,Potency,[16],inactive
same,Potency,[12],inactive
same,Potency,[4],24.3 µM (active)
same,Potency,[5],inactive
same,Potency,[18],31.8 µM (active)
same,Potency,[19],inactive
same,Potency,[7],inactive
same,Potency,[9],38.9 µM (active)
same,Potency,[10],inactive
CCCC(c1cc(C(C)(C)C)c(O)cc1C)c1cc(C(C)(C)C)c(O)cc1C,Potency,[2],inactive
same,Potency,[14],39 µM (active)
same,Potency,[15],31 µM (active)
same,Potency,[16],24.6 µM (active)
same,Potency,[3],inactive
same,Potency,[17],22 µM (active)
same,Potency,[12],24.6 µM (active)
same,Potency,[4],inactive
same,Potency,[5],6.19 µM (active)
same,Potency,[6],9.89 µM (active)
same,Potency,[18],inactive
same,Potency,[13],25.6 µM (active)
same,Potency,[7],15.5 µM (active)
same,"activity change, positive = activation",[8]; [21],-83.3% (inactive)
same,Potency,[20],39.4 µM (active)
same,Potency,[9],19.7 µM (active)
same,Potency,[10],inactive
same,Potency,[11],31.3 µM (active)
